Screens deposited in PubChem BioAssay by several laboratories.
PTPN22 act: increases human PTPN22 phosphatase activity | recombinant LYP, DiFMUP fluorescence; 0 = plate median, 100 = signal doubled | activation, % at 2 µM | actives 0.11% (n = 96,000) | AID 697;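 active means activation at 2 µM above a set limit, the mean plus 5 SD, cut at about 37% in these data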
Target sequence (Q9Y2R2 whole entry, looked up): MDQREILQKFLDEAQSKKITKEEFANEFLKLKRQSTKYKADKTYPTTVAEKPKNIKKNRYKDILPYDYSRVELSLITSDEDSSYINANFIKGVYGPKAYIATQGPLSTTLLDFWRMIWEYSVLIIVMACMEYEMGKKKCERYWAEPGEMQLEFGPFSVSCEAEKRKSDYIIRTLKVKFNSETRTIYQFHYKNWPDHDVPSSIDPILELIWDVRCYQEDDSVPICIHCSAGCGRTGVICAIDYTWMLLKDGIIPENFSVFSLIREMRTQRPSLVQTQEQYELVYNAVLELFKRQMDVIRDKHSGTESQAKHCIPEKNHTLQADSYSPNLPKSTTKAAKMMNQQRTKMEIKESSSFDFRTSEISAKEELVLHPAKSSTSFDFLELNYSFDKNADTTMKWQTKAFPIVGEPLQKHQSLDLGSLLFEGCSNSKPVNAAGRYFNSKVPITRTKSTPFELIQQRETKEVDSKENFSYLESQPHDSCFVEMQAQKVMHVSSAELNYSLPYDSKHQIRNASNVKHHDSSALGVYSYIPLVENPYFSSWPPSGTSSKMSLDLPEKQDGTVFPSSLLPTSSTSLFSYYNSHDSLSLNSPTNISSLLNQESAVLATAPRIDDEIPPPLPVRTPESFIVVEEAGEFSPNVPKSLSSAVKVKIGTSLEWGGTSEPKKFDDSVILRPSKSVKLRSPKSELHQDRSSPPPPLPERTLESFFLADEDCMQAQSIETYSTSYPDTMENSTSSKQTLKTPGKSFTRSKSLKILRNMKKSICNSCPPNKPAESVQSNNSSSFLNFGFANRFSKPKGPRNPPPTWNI
FAK blocker: FAK (human) kinase inhibition. Q05397. biochemical FAK kinase activity assay. inhibition, %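 (tested at 7 µM)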. actives 0.84% (n = 97,000). AID 727; in the data active means inhibition above about 19%;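 further: 0% = DMSO and 100% = reference compound high control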
ERa coact inh: ER-alpha (human) coactivator binding inhibition; inhibition, % at 25.6 µM; TR-FRET ER-alpha LBD / SRC-1 peptide, estradiol-bound; AID 629; P03372; actives 1.7% (n = 86,000); in the data active means inhibition above about 50%;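 further: 0% = receptor plus peptide control and 100% = peptide only without receptor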
ERb SRC1 inh: blocks coactivator binding to human estrogen receptor beta; TR-FRET ER-beta LBD / SRC1-Cy5 peptide binding; receptor agonist-loaded with 1 µM estradiol; inhibition, % at 25.6 µM; actives 1.3% (n = 86,000); AID 633;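 active means compounds whose percent inhibition of the receptor-coactivator binding signal exceeds about 50% in the single-dose screen, limit read from the data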;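 further: 0% = receptor plus peptide wells without compound and 100% = peptide-only wells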
ERa coact pot: ER-alpha (human) coactivator binding potentiation; P03372; TR-FRET ERalpha-LBD/SRC-Cy5 coactivator binding, 2 h; 100 = basal binding, no effect; coactivator binding (% of control), % at 25.6 µM; actives 1.3% (n = 86,000); AID 639; in the data active means activity above about 200%;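 further: binding measured in presence of low estradiol as agonist stimulus; 0% = peptide alone without receptor and 100% = receptor with peptide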
LYP inh 2: blocks human PTPN22 phosphatase activity; actives 0.21% (n = 96,000); inhibition, % at 2 µM; AID 640; recombinant LYP catalytic domain, DiFMUP fluorescence; Q9Y2R2;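 active means inhibition at 2 µM at or above a set limit, the screen mean plus 3 SD, cut at about 24% in these data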;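 further: 0% = DMSO with enzyme and 100% = enzyme fully blocked by orthovanadate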
* = called active by the depositor; nt = no result given; [ ] = remark or other dose. Rows were chosen to be rich in hits. Some 3.4% of all compounds tested hit in one or more screens of this group.

SMILES	PTPN22 act	FAK blocker	ERa coact inh	ERb SRC1 inh	ERa coact pot	LYP inh 2
Cc1snc2sc(C(=O)c3ccc(Br)cc3)c(N)c12	-4	12	71*	52*	140	5
CN1CCCC(OC(=O)c2ccc3c(c2)OCCO3)C1 (configuration not stated)	20	0	0	60*	127	-25
Cc1ccc(Nc2cc(C)nc(-c3ccccc3O)n2)cc1	8	3	14	8	96	-13
COc1ccc(C2CC(c3cccs3)=NN2c2nc(-c3ccccc3)cs2)cc1OC (configuration not stated)	-12	-4	nt	nt	nt	16
COC(=O)c1ccc(CSc2nc3c(cnn3-c3ccc(Cl)cc3)c(=O)[nH]2)o1	0	3	-37	-12	343*[fluorescence artefact?]	1
O=C(CSc1nnc(-c2cccnc2)o1)c1cc2ccccc2oc1=O	-4	2	-4	3	221*	2
Cc1ccc(-c2cccc(OC(=O)c3ccccc3F)c2)cc1	8	4	nt	nt	nt	-5
O=C(CCCN1C(=O)c2ccccc2C1=O)OC1CSCC1NC(=O)c1ccccc1 (configuration not stated)	9	-2	-5	-2	102	-5
Clc1cccc(-c2nnc3sc(-c4ccc5c(c4)OCO5)nn23)c1	nt	nt	55*	44	199	nt
N#Cc1ccsc1NC(=O)CSc1ncnc2ccccc12	-12	10	91*[fluorescence artefact?]	61*	25	10
COC(=O)c1sccc1NC(=O)CN(C)NS(=O)(=O)c1ccc(F)cc1	1	3	nt	nt	nt	3
Cc1nc2ccc(NC(=O)Cc3cccs3)cc2s1	nt	nt	62*[fluorescence artefact?]	44	60	nt
COc1cc2c(cc1OC)C(c1ccc(-c3cc(Cl)ccc3Cl)o1)=NCC2	10	15	47	36	253*[fluorescence artefact?]	-11
COc1cc(NCCCC(C)N)c2ncccc2c1 (configuration not stated)	-6	26*	70*[fluorescence artefact?]	90*[fluorescence artefact?]	4	4
CCOC(=O)c1cccc(NC(=O)c2cccs2)c1	1	-3	-3	79*	114	-1
COc1cccc2cc(C(=O)Nc3cccc(C)n3)c(=O)oc12	nt	nt	35	25	253*	nt
CC(C)Cn1c(-c2csc3c2CCCC3)n[nH]c1=S	10	-5	nt	nt	nt	-7
Cc1ccc(S(=O)(=O)NC(CC(C)C)C(=O)NCc2ccco2)cc1 (configuration not stated)	-5	-1	-8	3	102	8
O=C(Nc1ccccc1C(=O)O)c1ccc2ccccc2n1	0	-3	1	91*[fluorescence artefact?]	94	-1
COc1ccc(C2C=C(c3ccccc3)Nc3ncnn32)cc1 (configuration not stated)	6	3	-12	86*[fluorescence artefact?]	109	-2
COc1cccc2cc(-c3cn4cccc(C)c4n3)c(=O)oc12	-8	0	nt	nt	nt	4
Cc1ccccc1C1C(C#N)=C2N=C(N)c3c(sc4c3CCCCC4)N2C2=C1C(=O)CCC2 (configuration not stated)	-7	-1	nt	nt	nt	9
COC(=O)c1ccc(-c2ccco2)n1Cc1ccccc1Cl	9	-1	1	9	75	-10
O=C(Cc1cccc2ccccc12)N1CCCc2ccccc21	-12	-3	4	-9	101	13
O=C1NC(=S)N/C1=C\c1cccc([N+](=O)[O-])c1	0	0	13	5	107	2
SMILES	PTPN22 act	FAK blocker	ERa coact inh	ERb SRC1 inh	ERa coact pot	LYP inh 2
O=C1C(c2ccncc2)=C(O)c2ccccc21	5	15	0	1	104	-7
Cc1ccc(S(=O)(=O)NC(=O)c2cccn2C)cc1	-5	7	3	5	113	8
O=c1ccn(-c2cccc(C(F)(F)F)c2)nc1-c1ccn(-c2cccc(Cl)c2)n1	-13	3	nt	nt	nt	15
CCOC(=O)CSc1cccc2cccnc12	6	2	-10	-5	237*[fluorescence artefact?]	-2
CCOC(=O)c1c(C)[nH]c(C)c1C(=O)CSc1nnc(-c2ccc(OC(F)F)cc2)o1	7	9	46	24	276*	-5
COc1ccc(NC(=O)c2noc3c2CCC3)cc1	-9	2	86*[fluorescence artefact?]	90*[fluorescence artefact?]	44	10
COc1ccc(C2c3c(oc4ccc(Cl)cc4c3=O)C(=O)N2Cc2ccco2)cc1OC (configuration not stated)	nt	nt	8	3	114	nt
Cc1cc(C)c(C)c(S(=O)(=O)N2C(=S)NC(=O)C2C(C)C)c1C (configuration not stated)	-15	0	nt	nt	nt	12
CC1CCC(n2c(=S)[nH]c3ccccc3c2=O)CC1 (configuration not stated)	2	-1	-9	18	218*[fluorescence artefact?]	-2
Cc1ccc(N=C2C(=S)N(c3ccc(C)cc3)C(=N)N2/N=C/c2ccc(Cl)cc2)cc1	-11	-1	-7	-2	93	12
CS(=O)(=O)N(CCc1ccccc1)CC(=O)N1CCN(c2ccc(F)cc2)CC1	-3	1	-2	-8	93	2
Cn1c(N2CCCCC2)cc(=O)n(C)c1=O	9	2	-13	96*[fluorescence artefact?]	104	-12
COc1ccc(-c2noc(CCC(=O)Nc3nc4ccccc4s3)n2)cc1	-2	0	14	-2	208*[fluorescence artefact?]	5
CCCC1=C(C(=O)OCC)C(c2cc(Cl)cc(OC)c2OCC(=O)OCC)NC(=O)N1 (configuration not stated)	13	2	25	-6	106	-15
CCNc1nnc(-c2ccc(C)cc2)o1	-3	-3	-8	-3	110	1
CCn1c(O)c(C2=NCCCC2)c2ccccc21	5	1	-11	6	113	-5
Cc1ccc(S(=O)(=O)CCc2nnc(N)s2)cc1	4	-5	-4	-13	97	-2
COc1ccccc1-c1noc(-c2cccnc2)n1	7	-4	-7	2	95	-3
C/C(N)=C(/C#N)C(=O)CSc1nnc(Cc2ccccc2F)n1N	-9	5	69*	81*	33	7
CCOc1ccc(C(C)=O)cc1COc1ccc(-n2cnnn2)cc1	nt	nt	55*[fluorescence artefact?]	23	53	nt
COc1ccccc1OCc1nnc(SCC(=O)NCc2ccco2)n1Cc1ccco1	-26	7	37	29	207*[fluorescence artefact?]	26*
CCc1nn2c(=O)cc(CSc3nc4sc5c(c4c(=O)n3C)CCCC5)nc2s1	-6	7	38	53*[fluorescence artefact?]	85	5
